Residue numbers refer to the chain shown, from its start.
What was measured:
Experiment in all cases: PBM; 200 nM protein, PBS
Conditions in all cases: dsDNA, one strand shown
NKX2-5 [1] = molecular target: NKX2-5 (Homo sapiens, UniProt P52952 125-210, R139K)
NKX2-4 [2] = molecular target: T1, NKX2-4 (Homo sapiens, UniProt Q9H2Z4 175-261, P217L)
T1 sequence: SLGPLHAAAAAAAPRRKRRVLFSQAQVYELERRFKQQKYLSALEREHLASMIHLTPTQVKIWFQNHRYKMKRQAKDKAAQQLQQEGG

NKX2-4 [3] = molecular target: T2, NKX2-4 (Homo sapiens, UniProt Q9H2Z4 175-261, T231S)
T2 sequence: T1 sequence with L43P, T57S

NKX2-4 [4] = molecular target: T3, NKX2-4 (Homo sapiens, UniProt Q9H2Z4 175-261)
T3 sequence: T1 sequence with L43P

NKX2-6 [5] = molecular target: T4, NKX2-6 (Homo sapiens, UniProt A6NCS4 118-204, R150C)
T4 sequence: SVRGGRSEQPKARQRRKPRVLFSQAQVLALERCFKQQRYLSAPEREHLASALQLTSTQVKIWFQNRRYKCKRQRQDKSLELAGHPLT

NKX2-6 [6] = molecular target: T5, NKX2-6 (Homo sapiens, UniProt A6NCS4 118-204)
T5 sequence: T4 sequence with C33R

NKX2-4 [7] = molecular target: T6, NKX2-4 (Homo sapiens, UniProt Q9H2Z4 175-261, R246Q)
T6 sequence: T1 sequence with L43P, R72Q

NKX2-6 [8] = molecular target: T7, NKX2-6 (Homo sapiens, UniProt A6NCS4 118-204, F151L)
T7 sequence: T4 sequence with C33R, F34L

NKX3-2 [9] = molecular target: NKX3-2 (Homo sapiens, UniProt P78367 192-278, P234S)
NKX3-2 (Homo sapiens, UniProt P78367 192-278, P234S), sequence (P78367 192-278 P234S): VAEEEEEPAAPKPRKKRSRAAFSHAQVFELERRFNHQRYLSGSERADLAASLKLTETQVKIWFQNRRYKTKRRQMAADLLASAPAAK

NKX2-5 [10] = molecular target: NKX2-5 (Homo sapiens, UniProt P52952 125-210)
NKX2-5 (Homo sapiens, UniProt P52952 125-210), sequence (P52952 125-210): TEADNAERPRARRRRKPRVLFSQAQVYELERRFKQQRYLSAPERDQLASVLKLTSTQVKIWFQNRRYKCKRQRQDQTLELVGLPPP

NKX3-2 [11] = molecular target: NKX3-2 (Homo sapiens, UniProt P78367 192-278)
NKX3-2 (Homo sapiens, UniProt P78367 192-278), sequence (P78367 192-278): as the sequence (P78367 192-278 P234S) above, with S43P counted along it

NKX2-5 (Homo sapiens, UniProt P52952 125-210, R139K), sequence (P52952 125-210 R139K): as the sequence (P52952 125-210) above, with R15K counted along it

| Sequence | binding signal (NKX2-5 [1]) | binding signal (NKX2-4 [2]) | binding signal (NKX2-4 [3]) | binding signal (NKX2-4 [4]) | binding signal (NKX2-6 [5]) | binding signal (NKX2-6 [6]) | binding signal (NKX2-4 [7]) | binding signal (NKX2-6 [8]) | binding signal (NKX3-2 [9]) | binding signal (NKX2-5 [10]) | binding signal (NKX3-2 [11]) |
| --- | --- | --- | --- | --- | --- | --- | --- | --- | --- | --- | --- |
| AAGTACTT | 13.2 upbm affinity estimate (log intensity, higher = more binding, comparable within an allelic series) | 12.9 upbm affinity estimate (log intensity, higher = more binding, comparable within an allelic series) | 13.3 upbm affinity estimate (log intensity, higher = more binding, comparable within an allelic series) | 12.7 upbm affinity estimate (log intensity, higher = more binding, comparable within an allelic series) | 12.1 upbm affinity estimate (log intensity, higher = more binding, comparable within an allelic series) | 13.8 upbm affinity estimate (log intensity, higher = more binding, comparable within an allelic series) | 13.3 upbm affinity estimate (log intensity, higher = more binding, comparable within an allelic series) | 11.5 upbm affinity estimate (log intensity, higher = more binding, comparable within an allelic series) | 12.6 upbm affinity estimate (log intensity, higher = more binding, comparable within an allelic series) | 13 upbm affinity estimate (log intensity, higher = more binding, comparable within an allelic series) | 12.7 upbm affinity estimate (log intensity, higher = more binding, comparable within an allelic series) |
| CACTTATC | 12.8 upbm affinity estimate (log intensity, higher = more binding, comparable within an allelic series) | 12.7 upbm affinity estimate (log intensity, higher = more binding, comparable within an allelic series) | 13 upbm affinity estimate (log intensity, higher = more binding, comparable within an allelic series) | 12.5 upbm affinity estimate (log intensity, higher = more binding, comparable within an allelic series) | 12.1 upbm affinity estimate (log intensity, higher = more binding, comparable within an allelic series) | 13.8 upbm affinity estimate (log intensity, higher = more binding, comparable within an allelic series) | 13.2 upbm affinity estimate (log intensity, higher = more binding, comparable within an allelic series) | 11.2 upbm affinity estimate (log intensity, higher = more binding, comparable within an allelic series) | 12.7 upbm affinity estimate (log intensity, higher = more binding, comparable within an allelic series) | 12.8 upbm affinity estimate (log intensity, higher = more binding, comparable within an allelic series) | 12.8 upbm affinity estimate (log intensity, higher = more binding, comparable within an allelic series) |
| ATTAAGTG | 12.7 upbm affinity estimate (log intensity, higher = more binding, comparable within an allelic series) | 12.5 upbm affinity estimate (log intensity, higher = more binding, comparable within an allelic series) | 12.9 upbm affinity estimate (log intensity, higher = more binding, comparable within an allelic series) | 12.4 upbm affinity estimate (log intensity, higher = more binding, comparable within an allelic series) | 11.8 upbm affinity estimate (log intensity, higher = more binding, comparable within an allelic series) | 13.7 upbm affinity estimate (log intensity, higher = more binding, comparable within an allelic series) | 13 upbm affinity estimate (log intensity, higher = more binding, comparable within an allelic series) | 11 upbm affinity estimate (log intensity, higher = more binding, comparable within an allelic series) | 12.7 upbm affinity estimate (log intensity, higher = more binding, comparable within an allelic series) | 12.6 upbm affinity estimate (log intensity, higher = more binding, comparable within an allelic series) | 12.8 upbm affinity estimate (log intensity, higher = more binding, comparable within an allelic series) |
| ACCACTTG | 12.8 upbm affinity estimate (log intensity, higher = more binding, comparable within an allelic series) | 12.6 upbm affinity estimate (log intensity, higher = more binding, comparable within an allelic series) | 13 upbm affinity estimate (log intensity, higher = more binding, comparable within an allelic series) | 12.5 upbm affinity estimate (log intensity, higher = more binding, comparable within an allelic series) | 11.8 upbm affinity estimate (log intensity, higher = more binding, comparable within an allelic series) | 13.5 upbm affinity estimate (log intensity, higher = more binding, comparable within an allelic series) | 13.1 upbm affinity estimate (log intensity, higher = more binding, comparable within an allelic series) | 10.7 upbm affinity estimate (log intensity, higher = more binding, comparable within an allelic series) | 12.6 upbm affinity estimate (log intensity, higher = more binding, comparable within an allelic series) | 12.6 upbm affinity estimate (log intensity, higher = more binding, comparable within an allelic series) | 12.7 upbm affinity estimate (log intensity, higher = more binding, comparable within an allelic series) |
| ATAAGTGC | 13 upbm affinity estimate (log intensity, higher = more binding, comparable within an allelic series) | 12.7 upbm affinity estimate (log intensity, higher = more binding, comparable within an allelic series) | 13.1 upbm affinity estimate (log intensity, higher = more binding, comparable within an allelic series) | 12.6 upbm affinity estimate (log intensity, higher = more binding, comparable within an allelic series) | 12.2 upbm affinity estimate (log intensity, higher = more binding, comparable within an allelic series) | 13.8 upbm affinity estimate (log intensity, higher = more binding, comparable within an allelic series) | 13.3 upbm affinity estimate (log intensity, higher = more binding, comparable within an allelic series) | 11.4 upbm affinity estimate (log intensity, higher = more binding, comparable within an allelic series) | 12.9 upbm affinity estimate (log intensity, higher = more binding, comparable within an allelic series) | 12.9 upbm affinity estimate (log intensity, higher = more binding, comparable within an allelic series) | 13 upbm affinity estimate (log intensity, higher = more binding, comparable within an allelic series) |
| CACTTAAA | 13.1 upbm affinity estimate (log intensity, higher = more binding, comparable within an allelic series) | 12.7 upbm affinity estimate (log intensity, higher = more binding, comparable within an allelic series) | 13.1 upbm affinity estimate (log intensity, higher = more binding, comparable within an allelic series) | 12.6 upbm affinity estimate (log intensity, higher = more binding, comparable within an allelic series) | 12 upbm affinity estimate (log intensity, higher = more binding, comparable within an allelic series) | 13.8 upbm affinity estimate (log intensity, higher = more binding, comparable within an allelic series) | 13.2 upbm affinity estimate (log intensity, higher = more binding, comparable within an allelic series) | 11.4 upbm affinity estimate (log intensity, higher = more binding, comparable within an allelic series) | 12.7 upbm affinity estimate (log intensity, higher = more binding, comparable within an allelic series) | 13 upbm affinity estimate (log intensity, higher = more binding, comparable within an allelic series) | 12.8 upbm affinity estimate (log intensity, higher = more binding, comparable within an allelic series) |
| ACACTTAA | 13 upbm affinity estimate (log intensity, higher = more binding, comparable within an allelic series) | 12.6 upbm affinity estimate (log intensity, higher = more binding, comparable within an allelic series) | 13 upbm affinity estimate (log intensity, higher = more binding, comparable within an allelic series) | 12.5 upbm affinity estimate (log intensity, higher = more binding, comparable within an allelic series) | 12 upbm affinity estimate (log intensity, higher = more binding, comparable within an allelic series) | 13.8 upbm affinity estimate (log intensity, higher = more binding, comparable within an allelic series) | 13.1 upbm affinity estimate (log intensity, higher = more binding, comparable within an allelic series) | 11.5 upbm affinity estimate (log intensity, higher = more binding, comparable within an allelic series) | 12.7 upbm affinity estimate (log intensity, higher = more binding, comparable within an allelic series) | 12.8 upbm affinity estimate (log intensity, higher = more binding, comparable within an allelic series) | 12.8 upbm affinity estimate (log intensity, higher = more binding, comparable within an allelic series) |
| CCACTTCA | 12.9 upbm affinity estimate (log intensity, higher = more binding, comparable within an allelic series) | 12.9 upbm affinity estimate (log intensity, higher = more binding, comparable within an allelic series) | 13.2 upbm affinity estimate (log intensity, higher = more binding, comparable within an allelic series) | 12.7 upbm affinity estimate (log intensity, higher = more binding, comparable within an allelic series) | 12 upbm affinity estimate (log intensity, higher = more binding, comparable within an allelic series) | 13.7 upbm affinity estimate (log intensity, higher = more binding, comparable within an allelic series) | 13.4 upbm affinity estimate (log intensity, higher = more binding, comparable within an allelic series) | 11 upbm affinity estimate (log intensity, higher = more binding, comparable within an allelic series) | 12.8 upbm affinity estimate (log intensity, higher = more binding, comparable within an allelic series) | 12.9 upbm affinity estimate (log intensity, higher = more binding, comparable within an allelic series) | 12.8 upbm affinity estimate (log intensity, higher = more binding, comparable within an allelic series) |
| CACTTGAC | 12.9 upbm affinity estimate (log intensity, higher = more binding, comparable within an allelic series) | 12.7 upbm affinity estimate (log intensity, higher = more binding, comparable within an allelic series) | 13.1 upbm affinity estimate (log intensity, higher = more binding, comparable within an allelic series) | 12.6 upbm affinity estimate (log intensity, higher = more binding, comparable within an allelic series) | 11.9 upbm affinity estimate (log intensity, higher = more binding, comparable within an allelic series) | 13.7 upbm affinity estimate (log intensity, higher = more binding, comparable within an allelic series) | 13.3 upbm affinity estimate (log intensity, higher = more binding, comparable within an allelic series) | 11.2 upbm affinity estimate (log intensity, higher = more binding, comparable within an allelic series) | 12.1 upbm affinity estimate (log intensity, higher = more binding, comparable within an allelic series) | 12.9 upbm affinity estimate (log intensity, higher = more binding, comparable within an allelic series) | 12.2 upbm affinity estimate (log intensity, higher = more binding, comparable within an allelic series) |
| CAAGTGGC | 12.5 upbm affinity estimate (log intensity, higher = more binding, comparable within an allelic series) | 12.4 upbm affinity estimate (log intensity, higher = more binding, comparable within an allelic series) | 12.8 upbm affinity estimate (log intensity, higher = more binding, comparable within an allelic series) | 12.3 upbm affinity estimate (log intensity, higher = more binding, comparable within an allelic series) | 11.7 upbm affinity estimate (log intensity, higher = more binding, comparable within an allelic series) | 13.4 upbm affinity estimate (log intensity, higher = more binding, comparable within an allelic series) | 12.9 upbm affinity estimate (log intensity, higher = more binding, comparable within an allelic series) | 10.7 upbm affinity estimate (log intensity, higher = more binding, comparable within an allelic series) | 12.5 upbm affinity estimate (log intensity, higher = more binding, comparable within an allelic series) | 12.4 upbm affinity estimate (log intensity, higher = more binding, comparable within an allelic series) | 12.6 upbm affinity estimate (log intensity, higher = more binding, comparable within an allelic series) |
| CACTTATG | 13 upbm affinity estimate (log intensity, higher = more binding, comparable within an allelic series) | 12.6 upbm affinity estimate (log intensity, higher = more binding, comparable within an allelic series) | 13 upbm affinity estimate (log intensity, higher = more binding, comparable within an allelic series) | 12.5 upbm affinity estimate (log intensity, higher = more binding, comparable within an allelic series) | 12.2 upbm affinity estimate (log intensity, higher = more binding, comparable within an allelic series) | 13.8 upbm affinity estimate (log intensity, higher = more binding, comparable within an allelic series) | 13.1 upbm affinity estimate (log intensity, higher = more binding, comparable within an allelic series) | 11.2 upbm affinity estimate (log intensity, higher = more binding, comparable within an allelic series) | 12.8 upbm affinity estimate (log intensity, higher = more binding, comparable within an allelic series) | 13 upbm affinity estimate (log intensity, higher = more binding, comparable within an allelic series) | 12.9 upbm affinity estimate (log intensity, higher = more binding, comparable within an allelic series) |
| CCACTTAA | 13.4 upbm affinity estimate (log intensity, higher = more binding, comparable within an allelic series) | 12.8 upbm affinity estimate (log intensity, higher = more binding, comparable within an allelic series) | 13.2 upbm affinity estimate (log intensity, higher = more binding, comparable within an allelic series) | 12.7 upbm affinity estimate (log intensity, higher = more binding, comparable within an allelic series) | 12.3 upbm affinity estimate (log intensity, higher = more binding, comparable within an allelic series) | 14.1 upbm affinity estimate (log intensity, higher = more binding, comparable within an allelic series) | 13.3 upbm affinity estimate (log intensity, higher = more binding, comparable within an allelic series) | 11.5 upbm affinity estimate (log intensity, higher = more binding, comparable within an allelic series) | 13.2 upbm affinity estimate (log intensity, higher = more binding, comparable within an allelic series) | 13.2 upbm affinity estimate (log intensity, higher = more binding, comparable within an allelic series) | 13.3 upbm affinity estimate (log intensity, higher = more binding, comparable within an allelic series) |

Reference: article PMC11006913
